Assay [1] relates to Wnt5a (protein binding on small-molecule microarray). Put plainly: Wnt5a binders on small-molecule microarray, primary screen, biophysical, 635/667 nm fluorescence (AID 1142).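 Further: fluorescence read at 667 nm with signal to noise per printed feature.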 The settings on record: 635 nm fluorescence, higher = more signal.
The nature of assay [2]: cell viability in Huh7 cells, primary screen, cytotoxicity control for HCV replication inhibitor project, CellTiter-Glo luminescence, basal, 48 h (AID 1143).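 Further: Huh7 hepatoma cells carrying a hepatitis C replication reporter with no stimulus; test concentration not given here.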 The settings on record: Huh7 HCV replicon, higher = more signal, called active from +8 up or from −8 down. A general note: Cellular ATP, detected with luciferase, serves as a proxy for viable cell number.
Assay [3] can be described thus: P. aeruginosa biofilm formation inhibitors, primary screen, PAO1 strain, BacTiter-Glo luminescence, LB-PBS (AID 1144). The conditions noted are these: 12 h, higher = more signal.
The nature of assay [4]: CREB reporter modulators without forskolin, primary screen, cell-based, PC12, CRE-LacZ reporter, unstimulated (AID 1145). The conditions noted are these: no forskolin, luminescence, 4.5 h, higher = more signal, called active from +8 up or from −8 down.
The nature of assay [5]: CREB reporter modulators under forskolin, primary screen, cell-based, PC12, CRE-LacZ reporter, forskolin-stimulated (AID 1146).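 Further: PC12 cells with 6xCRE LacZ reporter stimulated by forskolin 10 µM; beta-galactosidase reporter signal reflecting CREB driven transcription.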 The conditions noted are these: luminescence, 4.5 h, higher = more signal, called active from +8 up or from −8 down.
Assay [6] addresses Streptavidin (Streptomyces avidinii) (UniProt P22629). The experiment in a line: streptavidin binders on small-molecule microarray, primary screen, artefact control for SMM compound annotation, biophysical, 635/667 nm fluorescence (AID 1147).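 Further: signal reflects streptavidin binding to arrayed compounds as a control protein.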 The conditions noted are these: streptavidin binding, higher = more signal.
Assay [7] can be described thus: small-molecule binders of probe aInhba, primary screen, biochemical, small-molecule microarray, 635/667 nm fluorescence (AID 1148).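 Further: score merges 667nm spot fluorescence with signal-to-noise for antibody binding to printed compounds.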 The settings on record: higher = more signal.
The target of assay [8] is Torsin-1A (Homo sapiens) (UniProt O14656). Put plainly: torsin A binders from cell lysate, primary screen, small-molecule microarray, wild-type, 635/667 nm (AID 1149). The conditions noted are these: COS7 hTOR1A-WT lysate, 635 nm fluorescence, higher = more signal.
Chain of Torsin-1A (Homo sapiens) (O14656 whole entry, looked up): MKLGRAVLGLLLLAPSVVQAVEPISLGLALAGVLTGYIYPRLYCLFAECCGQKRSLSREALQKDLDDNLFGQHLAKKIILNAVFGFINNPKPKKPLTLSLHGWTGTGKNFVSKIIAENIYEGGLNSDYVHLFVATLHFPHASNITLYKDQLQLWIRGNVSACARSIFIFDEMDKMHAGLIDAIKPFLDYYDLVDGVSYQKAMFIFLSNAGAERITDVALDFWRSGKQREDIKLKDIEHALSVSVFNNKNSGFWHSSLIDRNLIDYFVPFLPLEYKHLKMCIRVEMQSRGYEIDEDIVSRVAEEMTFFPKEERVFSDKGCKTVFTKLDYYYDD
Assay [9] shares this target. The experiment in a line: small-molecule binders of mutant TOR1A in lysate, primary screen, cell lysate, small-molecule microarray, COS7 lysate, 635/667 nm fluorescence (AID 1150).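 Further: score pools 667 nm emission and signal to noise measuring lysate protein binding.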 The settings on record: COS7 hTOR1A mutant lysate, 635 nm fluorescence, higher = more signal.
Assay [10] relates to Sonic hedgehog protein (Shh). Put plainly: small-molecule binders of Shh protein, primary screen, biochemical, small-molecule microarray, 635/667 nm fluorescence (AID 1151).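 Further: Shh protein binding to compounds spotted on small-molecule microarray slides; score combines spot fluorescence intensity with signal-to-noise across triplicate slides.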 The conditions noted are these: small-molecule microarray binding, 635 nm fluorescence; higher = more signal.
A short description of assay [11]: E. coli DRC41 culture turbidity changes, primary screen, E. coli filamentation inducer project, strain DRC41, OD650, 48 h (AID 1152).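 Further: E. coli MC1000 strain DRC41 lacking acrAB efflux pump and sulA.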 The settings on record: E. coli DRC41 (acrAB sulA), higher = more signal, called active from +8 up or from −8 down.
A short description of assay [12]: small-molecule binders of probe aLefty1, primary screen, biochemical, small-molecule microarray, 635/667 nm fluorescence (AID 1153).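 Further: score merges spot fluorescence with signal-to-noise ratio from the scanned slide images.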 The conditions noted are these: higher = more signal.
Assay [13] is described as follows: PSAC antagonists in infected red cells, primary screen, cell-based, P. falciparum Indochina, OD700, 1 h (AID 1154). The conditions noted are these: P. falciparum Indochina infected RBC osmotic lysis, higher = more signal, called active from +8 up or from −8 down.
Assay [14] in a line: PSAC antagonists in infected red cells, primary screen, cell-based, P. falciparum Indochina, OD700, 2 h (AID 1155).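 Further: lysis reports solute entry through the parasite surface anion channel PSAC; channel blockers reduce lysis of infected cells.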 The conditions noted are these: P. falciparum Indochina infected erythrocytes, osmotic lysis OD700; higher = more signal, called active from +8 up or from −8 down.
The nature of assay [15]: osmotic lysis modulators in infected erythrocytes, primary screen, PSAC antagonist project, cell-based, P. falciparum Indochina, OD700, 3 h (AID 1156). The settings on record: higher = more signal, called active from +8 up or from −8 down.
Assay [16] in a line: PSAC antagonists in infected red cells, primary screen, cell-based, P. falciparum Indochina, OD700, 18 h (AID 1157). The settings on record: P. falciparum Indochina infected erythrocytes, osmotic lysis OD700, 18 h; higher = more signal, called active from +8 up or from −8 down.
Assay [17] can be described thus: modulators of S6 phosphorylation in cells, primary screen, cell-based, A549, cytoblot, luminescence, serum-stimulated (AID 1158).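 Further: serum-stimulated A549 lung adenocarcinoma cells; signal is phosphorylated S6 detected by cytoblot immunostaining with HRP secondary.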 The conditions noted are these: A549 phospho-S6 cytoblot, 5 h, higher = more signal.
Assay [18] addresses NADPH oxidase 2 (Homo sapiens) (UniProt P04839). Put plainly: NOX2-dependent H2O2 signal modulators, primary screen, NOX inhibitor project, cell-based, HEK293-NOX2, PMA-stimulated, Amplex Red fluorescence (AID 1159). Further: test concentration not given here. The settings on record: 45 min, higher = more signal, called active from +8 up or from −8 down.
In assay [19] the target is NADPH oxidase 4 (Homo sapiens) (UniProt Q9NPH5). The experiment in a line: NOX4-dependent H2O2 signal modulators, primary screen, NOX inhibitor project, cell-based, HEK293-NOX4, tetracycline-induced, Amplex Red fluorescence (AID 1160). The settings on record: 45 min, higher = more signal, called active from +8 up or from −8 down.
Chain of NADPH oxidase 4 (Homo sapiens) (Q9NPH5 whole entry, looked up): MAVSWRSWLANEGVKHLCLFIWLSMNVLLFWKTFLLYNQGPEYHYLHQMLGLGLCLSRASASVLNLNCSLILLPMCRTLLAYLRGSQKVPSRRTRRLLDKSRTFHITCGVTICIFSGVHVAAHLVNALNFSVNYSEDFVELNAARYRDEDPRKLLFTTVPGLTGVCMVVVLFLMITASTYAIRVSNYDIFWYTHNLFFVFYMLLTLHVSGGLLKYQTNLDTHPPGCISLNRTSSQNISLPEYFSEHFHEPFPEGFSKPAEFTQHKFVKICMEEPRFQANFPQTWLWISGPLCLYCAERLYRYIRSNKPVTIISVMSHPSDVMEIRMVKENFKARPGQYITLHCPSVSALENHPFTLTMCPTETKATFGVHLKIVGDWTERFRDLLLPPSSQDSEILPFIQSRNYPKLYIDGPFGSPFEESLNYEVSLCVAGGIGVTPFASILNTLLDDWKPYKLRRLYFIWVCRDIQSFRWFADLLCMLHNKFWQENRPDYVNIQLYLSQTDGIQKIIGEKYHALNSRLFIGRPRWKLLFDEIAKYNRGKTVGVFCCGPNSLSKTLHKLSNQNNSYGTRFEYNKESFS
The target of assay [20] is NADPH oxidase 5 (Homo sapiens) (UniProt Q96PH1). The experiment in a line: NOX5-dependent H2O2 signal modulators, primary screen, NOX inhibitor project, cell-based, HEK293-NOX5, Amplex Red fluorescence (AID 1161). The settings on record: HEK293-NOX5, ionomycin, 45 min, higher = more signal.
Chain of NADPH oxidase 5 (Homo sapiens) (Q96PH1 whole entry, looked up): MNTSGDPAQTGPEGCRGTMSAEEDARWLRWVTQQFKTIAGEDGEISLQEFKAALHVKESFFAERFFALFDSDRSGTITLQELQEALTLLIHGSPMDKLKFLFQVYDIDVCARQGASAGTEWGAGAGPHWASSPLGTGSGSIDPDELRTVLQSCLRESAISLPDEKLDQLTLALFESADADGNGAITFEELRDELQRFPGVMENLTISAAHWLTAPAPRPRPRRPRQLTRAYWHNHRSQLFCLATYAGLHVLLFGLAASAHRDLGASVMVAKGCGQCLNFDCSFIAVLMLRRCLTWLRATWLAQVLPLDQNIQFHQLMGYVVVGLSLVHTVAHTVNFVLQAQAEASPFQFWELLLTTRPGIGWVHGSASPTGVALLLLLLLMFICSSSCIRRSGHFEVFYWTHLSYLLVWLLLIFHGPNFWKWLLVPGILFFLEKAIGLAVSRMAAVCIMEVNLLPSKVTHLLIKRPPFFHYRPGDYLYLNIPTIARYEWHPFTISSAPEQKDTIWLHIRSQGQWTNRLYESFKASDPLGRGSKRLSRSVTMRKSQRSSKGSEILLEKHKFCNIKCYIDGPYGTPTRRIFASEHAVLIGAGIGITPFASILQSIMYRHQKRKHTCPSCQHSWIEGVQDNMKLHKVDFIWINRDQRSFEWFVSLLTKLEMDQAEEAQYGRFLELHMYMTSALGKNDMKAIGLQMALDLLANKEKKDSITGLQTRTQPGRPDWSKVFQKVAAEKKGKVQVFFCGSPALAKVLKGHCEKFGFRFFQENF

Activity calls are given as the source filed them. Unless noted, how the calls were made is not given here.

Chain of NADPH oxidase 2 (Homo sapiens) (P04839 whole entry, looked up): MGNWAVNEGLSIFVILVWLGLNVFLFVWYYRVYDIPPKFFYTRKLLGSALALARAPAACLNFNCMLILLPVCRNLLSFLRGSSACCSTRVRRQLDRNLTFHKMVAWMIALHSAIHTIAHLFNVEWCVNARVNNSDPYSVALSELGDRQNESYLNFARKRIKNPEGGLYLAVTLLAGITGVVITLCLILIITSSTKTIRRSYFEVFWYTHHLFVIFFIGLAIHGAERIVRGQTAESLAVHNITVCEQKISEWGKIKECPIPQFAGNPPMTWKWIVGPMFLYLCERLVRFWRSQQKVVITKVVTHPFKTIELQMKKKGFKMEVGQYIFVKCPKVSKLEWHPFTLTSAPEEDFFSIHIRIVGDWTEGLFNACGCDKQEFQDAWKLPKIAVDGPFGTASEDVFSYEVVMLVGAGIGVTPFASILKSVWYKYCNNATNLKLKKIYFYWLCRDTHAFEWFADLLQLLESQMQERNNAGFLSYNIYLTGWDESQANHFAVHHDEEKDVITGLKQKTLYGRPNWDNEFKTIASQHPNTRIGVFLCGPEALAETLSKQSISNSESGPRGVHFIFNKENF
Chain of Streptavidin (Streptomyces avidinii) (P22629 whole entry, looked up): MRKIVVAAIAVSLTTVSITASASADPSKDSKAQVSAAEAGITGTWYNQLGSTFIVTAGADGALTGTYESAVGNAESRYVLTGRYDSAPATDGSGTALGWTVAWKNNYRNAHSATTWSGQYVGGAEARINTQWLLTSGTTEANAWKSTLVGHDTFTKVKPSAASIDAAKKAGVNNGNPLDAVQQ

In the case of `[N-]=[N+]=NCc1ccccc1[C@@H]1OC(c2ccc(OCCCO)cc2)=N[C@]1(Cc1ccccc1)C(=O)NCCN1CCOCC1`, the composite z-score in assay [1] came to 0.629; in [6] it was 0.686; in assay [7], 0.386; with Torsin-1A (Homo sapiens) [8], 0.0739; with Torsin-1A (Homo sapiens) [9], 0.818; in assay [10], 0.0392. The same compound came in with a composite z-score in [12] of 0.345. The z-score in assay [2] is -2.31 (inactive); in assay [3], 0.0636 (inactive); in assay [4], 2.76 (inactive); in assay [5], -0.808 (inactive); in [11] it was 0.745 (inactive); in assay [13], 18 (active). Also, the z-score in [14] was 3.55 (inactive); in [15], 1.97 (inactive); in assay [16], 1.13 (inactive); in assay [17], -0.408; in assay [18], -3.16 (inactive); in assay [19], 2.14 (inactive). The compound further displayed a z-score in assay [20] of 0.838.
On to `COc1ccc([Si](C)(C)[C@H]2[C@H](CCO)O[C@@]3(C(=O)N(Cc4ccc(N5C(=O)c6ccccc6Oc6ccccc65)cc4)c4ccccc43)[C@@H]2C)cc1`, for which the composite z-score in assay [1] is -0.154; in assay [6], -0.446; in [7] it was -0.0762; in the assay with Torsin-1A (Homo sapiens) [8] it was -1.08; in the assay with Torsin-1A (Homo sapiens) [9], -0.889; in assay [10], 1.13. For the same compound, in [12], the composite z-score was 0.0211. For the same compound, the z-score in assay [2] was -5.43 (inactive); in [3], -1.75 (inactive); in assay [4], 0.222 (inactive); in assay [5], -0.986 (inactive); in assay [11], 0.157 (inactive); in assay [13] it was 4.29 (inactive). The z-score in assay [14] was 2.83 (inactive); in assay [15], -1.44 (inactive); in [16], 1.38 (inactive); in assay [17], 0.211; in [18], -0.681 (inactive); in assay [19], 2.36 (inactive). This compound displayed a z-score in [20] of 1.9.
As for `O=C1[C@@H]2[C@@H](CC(COc3ccccc3)=C3[C@@H](CCc4ccccc4)OB(O)C[C@@H]32)C(=O)N1Cc1ccccc1`, the composite z-score in [1] is -0.0294; in assay [6] it was 0.376; in assay [7] it was -0.0161; in the assay with Torsin-1A (Homo sapiens) [8] it was 0.0258; with Torsin-1A (Homo sapiens) [9], 0.256; in assay [10], 0.919. The compound further came in with a composite z-score in assay [12] of 0.0089. Besides, the z-score was -1.91 (inactive) in assay [2]; 0.132 (inactive) in [3]; 1.94 (inactive) in [4]; -1.12 (inactive) in assay [5]; -1.45 (inactive) in [11]; 11.2 (active) in assay [13]. Besides, the z-score was 2.04 (inactive) in assay [14]; -0.791 (inactive) in assay [15]; 0.82 (inactive) in [16]; 0.17 in [17]; -0.0449 (inactive) in assay [18]; -0.128 (inactive) in assay [19]. For the same compound, the z-score in assay [20] is -0.199.
For the compound `[N-]=[N+]=Nc1ccccc1C[C@]1(C(=O)O)N=C(c2ccc(OCCCO)cc2)O[C@H]1c1ccccc1`, the composite z-score in assay [1] is 0.0269; in assay [6], 0.261; in [7], 0.189; with Torsin-1A (Homo sapiens) [8], 1.05; in the assay with Torsin-1A (Homo sapiens) [9], 1.45; in [10], -0.536. This compound also had a composite z-score in assay [12] of -0.007. The z-score in assay [2] is -0.218 (inactive); in [3], -0.54 (inactive); in [4], 2.53 (inactive); in assay [5] it was -0.522 (inactive); in assay [11] it was 0.174 (inactive); in assay [13], 18.4 (active). The z-score is 2.83 (inactive) in assay [14]; 1.35 (inactive) in assay [15]; 0.589 (inactive) in [16]; -0.138 in assay [17]; 0.22 (inactive) in assay [18]; 0.818 (inactive) in [19]. This compound also returned a z-score in assay [20] of 0.857.

The values above are taken from PubChem BioAssay.
